Laboratory results published in PubChem BioAssay (NCI).
“And” between values parts separate entries of the source, which are not always exact repeats. Equal entries are not always repeated. About 83,000 compounds went through this panel and 20% of them were active in at least one assay; those are over-represented in the sample as a whole.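 Each cell line was grown in a 96-well plate and treated with one concentration of compound for 48 hours. Values below 10 were considered active.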 The source made the active and inactive calls.

Experiments:
Assay in all cases: NCI-60 one-dose screen, 48 h (100 = growth as untreated, 0 = no growth, -100 = all killed)
[1] = test system: RPMI-8226 leukemia; conditions: 10 µM unless noted
[2] = test system: OVCAR-8 ovarian; conditions: 10 µM unless noted
[3] = test system: OVCAR-5 ovarian; conditions: 10 µM unless noted
[4] = test system: OVCAR-4 ovarian; conditions: 10 µM unless noted
[5] = test system: SK-OV-3 ovarian; conditions: 10 µM unless noted
[6] = test system: IGROV1 ovarian; conditions: 10 µM unless noted
[7] = test system: OVCAR-3 ovarian; conditions: 10 µM unless noted
[8] = test system: HS 578T breast; conditions: 10 µM unless noted
[9] = test system: NCI/ADR-RES ovarian; conditions: 10 µM unless noted
[10] = test system: T-47D breast; conditions: 10 µM unless noted
[11] = test system: BT-549 breast; conditions: 10 µM unless noted
[12] = test system: MDA-MB-435 melanoma; conditions: 10 µM unless noted
[13] = test system: SW-620 colon; conditions: 10 µM unless noted
[14] = test system: MCF7 breast
[15] = test system: HCT-116 colon; conditions: 10 µM unless noted
[16] = test system: HCC-2998 colon; conditions: 10 µM unless noted
[17] = test system: KM12 colon; conditions: 10 µM unless noted

| SMILES | growth [1] | growth [2] | growth [3] | growth [4] | growth [5] | growth [6] | growth [7] | growth [8] | growth [9] | growth [10] | growth [11] | growth [12] | growth [13] | growth ([14]; 10 µM unless noted) | growth [15] | growth [16] | growth [17] | growth ([14]; 10 µM) | growth ([14]; 100 µM) |
| --- | --- | --- | --- | --- | --- | --- | --- | --- | --- | --- | --- | --- | --- | --- | --- | --- | --- | --- | --- |
| O=C(NNC(=S)Nc1ccccc1)c1ccncc1 | 96.8% (inactive) | 104% (inactive) | 107% (inactive) | 116% (inactive) | 118% (inactive) | 106% (inactive) | 114% (inactive) | 132% (inactive) | 105% (inactive) | 109% (inactive) | 88.1% (inactive) | 112% (inactive) | 113% (inactive) | 94.2% (inactive) | 104% (inactive) | 109% (inactive) | 107% (inactive) |  |  |
| Nn1c(-c2ccc(Cl)cc2)nc2c(-c3ccc(Cl)cc3)nc3ccc(Cl)cc3c2c1=O | 30.1% (inactive) | 11.6% (inactive) | 68.7% (inactive) | -78.1% (active) | 20.3% (inactive) | 7.14% (active) | -81.5% (active) | -14.1% (active) | 52.4% (inactive) | 9.59% (active) | 45.1% (inactive) | 37.4% (inactive) | -66.1% (active) | 21.7% (inactive) | -100% (active) | 372% (inactive) | 36.9% (inactive) |  |  |
| O=c1cc(N/N=C/c2ccc(F)cc2)c2cc(Cl)ccc2[nH]1 | -43.8% (active) | 93.6% (inactive) | 88.4% (inactive) | 92.9% (inactive) | 84.9% (inactive) | 107% (inactive) | 100% (inactive) | 121% (inactive) | 105% (inactive) | 68.5% (inactive) | 93.6% (inactive) | 78.6% (inactive) | 101% (inactive) | 84.6% (inactive) | 84.1% (inactive) | 85.1% (inactive) | 108% (inactive) |  |  |
| NC(N)=NC(N)=NCCCc1ccco1 | 106% (inactive) | 96% (inactive) | 114% (inactive) | 104% (inactive) | 103% (inactive) | 99.8% (inactive) | 102% (inactive) | 109% (inactive) | 103% (inactive) | 106% (inactive) | 115% (inactive) | 110% (inactive) | 94.5% (inactive) | 106% (inactive) | 108% (inactive) | 106% (inactive) | 101% (inactive) |  |  |
| COc1ccc(Oc2nc(Nc3ccc(N4CCOCC4)cc3)ncc2NC(=O)c2cc(OC)cc(OC)c2)cc1 | 53.2% (inactive) | 92.1% (inactive) | 123% (inactive) | 81.3% (inactive) | 102% (inactive) | 83.8% (inactive) | 83.5% (inactive) | 76.7% (inactive) | 81.6% (inactive) | 93.6% (inactive) | 90.1% (inactive) | 40.4% (inactive) | 71.4% (inactive) | 76.9% (inactive) | 87.9% (inactive) | 98.4% (inactive) | 79.3% (inactive) |  |  |
| CC(C)(C)CC(N)=O | 107% (inactive) | 97.7% (inactive) | 102% (inactive) | 100% (inactive) | 88.2% (inactive) | 112% (inactive) | 110% (inactive) | 106% (inactive) | 102% (inactive) |  | 75.3% (inactive) | 109% (inactive) | 102% (inactive) |  | 93.6% (inactive) | 106% (inactive) | 109% (inactive) | 85.9% (inactive) | 85.2% (inactive) and 8.62% (active) |
| Nc1nc2c(s1)CCc1cn(S(=O)(=O)c3ccccc3)cc1-2 | 98.9% (inactive) and 91.4% (inactive) | 88.6% (inactive) and 110% (inactive) | 102% (inactive) and 104% (inactive) | 87.5% (inactive) | 106% (inactive) and 109% (inactive) |  | 96% (inactive) and 108% (inactive) | 86.4% (inactive) and 107% (inactive) | 91.9% (inactive) and 103% (inactive) | 81.6% (inactive) and 111% (inactive) | 84% (inactive) and 109% (inactive) | 91.1% (inactive) and 107% (inactive) | 99.7% (inactive) and 99.3% (inactive) | 93.4% (inactive) and 94.3% (inactive) | 84.5% (inactive) and 100% (inactive) | 111% (inactive) and 106% (inactive) | 94.6% (inactive) and 108% (inactive) |  |  |
| CC/C=C\C/C=C\C[C@H](O)C/C=C1/C(=O)C=C[C@@H]1C/C=C\CCCC(=O)OC | -8.73% (active) | 7.41% (active) | 11% (inactive) | 28.2% (inactive) | 24.2% (inactive) | -28.9% (active) | -40.1% (active) | 32.6% (inactive) | 12.1% (inactive) | 4.23% (active) | -14.9% (active) | -16.4% (active) | -46.3% (active) | 2.32% (active) | -63.8% (active) | -83.9% (active) | -71.6% (active) |  |  |
| COC(=O)[C@H]1Cc2c([nH]c3ccccc23)[C@@H](c2cccs2)N1 | 103% (inactive) | 104% (inactive) | 102% (inactive) | 102% (inactive) | 102% (inactive) | 101% (inactive) | 111% (inactive) | 103% (inactive) | 106% (inactive) | 92.9% (inactive) | 102% (inactive) | 100% (inactive) | 100% (inactive) | 103% (inactive) | 104% (inactive) | 102% (inactive) |  |  |  |
| N#C/C(=C\c1ccccc1Cl)c1cc2ccccc2[nH]1 | 77.1% (inactive) | 96.4% (inactive) | 95.8% (inactive) | 96.4% (inactive) | 76.3% (inactive) | 84.7% (inactive) | 101% (inactive) | 92.9% (inactive) | 95.5% (inactive) | 38% (inactive) | 89.1% (inactive) | 101% (inactive) | 89% (inactive) | 36% (inactive) | 87.4% (inactive) | 111% (inactive) |  |  |  |
| FC(F)(F)Sc1ccc(/C=C/c2cc(/C=C/c3ccc(SC(F)(F)F)cc3)n(-c3ccccc3)n2)cc1 | 93.9% (inactive) | 95.1% (inactive) | 110% (inactive) | 92.3% (inactive) | 88.1% (inactive) | 99.9% (inactive) | 95.5% (inactive) | 98.8% (inactive) | 98.5% (inactive) | 84.3% (inactive) | 103% (inactive) | 91.7% (inactive) | 94.9% (inactive) | 89% (inactive) | 94.3% (inactive) | 101% (inactive) | 95.2% (inactive) |  |  |
| NS(=O)(=O)OCC1OC(n2cnc3cncnc32)C(O)C1O (stereo not given) | 25.1% [0.1 µM] (inactive) | 1.63% [0.1 µM] (active) and 1.09% [0.1 µM] (active) | 24.4% [0.1 µM] (inactive) and 6.91% [0.1 µM] (active) | 14.6% [0.1 µM] (inactive) and 11.4% [0.1 µM] (inactive) | 18.5% [0.1 µM] (inactive) and 21.6% [0.1 µM] (inactive) | 18% [0.1 µM] (inactive) and 48.5% [0.1 µM] (inactive) | 38.6% [0.1 µM] (inactive) and 28.1% [0.1 µM] (inactive) | 55.8% [0.1 µM] (inactive) | -5.79% [0.1 µM] (active) and 4.02% [0.1 µM] (active) | 7.17% [0.1 µM] (active) and 10.8% [0.1 µM] (inactive) | 36% [0.1 µM] (inactive) and 32.4% [0.1 µM] (inactive) | 1.21% [0.1 µM] (active) and 13.3% [0.1 µM] (inactive) | 5.5% [0.1 µM] (active) and 6.37% [0.1 µM] (active) | 5.2% [0.1 µM] (active) and 3.48% [0.1 µM] (active) | 2.55% [0.1 µM] (active) and 6.83% [0.1 µM] (active) | 30.7% [0.1 µM] (inactive) and 22.9% [0.1 µM] (inactive) | 14% [0.1 µM] (inactive) and 10.4% [0.1 µM] (inactive) |  |  |
| Clc1ccc2c(c1)N(c1ncnc3ccc(-c4cnc5[nH]ccc5c4)cc13)CC2 | 26% (inactive) | 27.9% (inactive) | 39.1% (inactive) | 0.279% (active) | 28.3% (inactive) | -24% (active) | 21.5% (inactive) | 1.12% (active) | 33.3% (inactive) | -15% (active) | 20.1% (inactive) | -42.1% (active) | 24.5% (inactive) | 6.81% (active) | 16.6% (inactive) | 43.7% (inactive) | 19.9% (inactive) |  |  |
| CN(Cc1ccccc1)c1nc(Cl)c(C2CC(c3ccc4c(c3)OCO4)=NN2c2cc(Cl)cc(Cl)c2)s1 (stereo not given) | 83.7% (inactive) | 105% (inactive) | 106% (inactive) | 90.1% (inactive) | 92.9% (inactive) | 95.3% (inactive) | 103% (inactive) | 96.5% (inactive) | 104% (inactive) | 86.1% (inactive) | 104% (inactive) | 97.2% (inactive) | 99.1% (inactive) | 78.2% (inactive) | 87% (inactive) | 106% (inactive) | 98.5% (inactive) |  |  |
